In PubChem BioAssay:
Unmarked numbers belong to inactive results. The rule behind the calls is not given here.

target: Pantothenate synthetase (Mycobacterium tuberculosis (strain ATCC 25618 / H37Rv)) (UniProt P9WIL5); assay: Coupled enzyme confirmation of inhibitors against recombinant Mtb PanC (AID 375); conditions: coupled enzyme assay; at 10 µM, stronger effect = higher value;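 note: 0% = full reaction with vehicle and 100% = no enzyme background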
Sequence (P9WIL5 whole entry, looked up): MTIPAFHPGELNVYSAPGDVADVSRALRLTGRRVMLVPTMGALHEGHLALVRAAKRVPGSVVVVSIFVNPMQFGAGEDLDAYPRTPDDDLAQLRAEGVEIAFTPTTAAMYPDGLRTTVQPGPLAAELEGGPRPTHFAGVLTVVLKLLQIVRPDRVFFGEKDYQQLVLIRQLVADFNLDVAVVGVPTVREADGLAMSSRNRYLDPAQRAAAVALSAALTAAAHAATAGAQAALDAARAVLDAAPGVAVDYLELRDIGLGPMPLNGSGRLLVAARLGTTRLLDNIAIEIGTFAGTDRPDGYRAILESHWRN

| Compound | inhibition |
| --- | --- |
| Cc1cc(C)c2c(N)c(C(=O)N3CCN(c4ncccn4)CC3)sc2n1 | 3% |
| CN(C)c1nc(OCCOC(=O)Nc2ccc(Cl)cc2Cl)nc(N(C)C)n1 | 0% |
| Cc1csc(NC(=O)c2ccccc2C(=O)O)n1 | 5% |
| c1ccc2[nH]c(CSc3nnc(-c4ccncc4)o3)nc2c1 | 4% |
| CCCS(=O)(=O)NCCc1cc2cc(C)c(C)cc2[nH]c1=O | 0% |
| Cc1cc(C)n(C(=O)C23CC4CC(CC(C4)C2)C3)n1 | 0% |
| Cc1ccc(Nc2nnns2)cc1C | 4% |
| O=C(CSc1nnc(C2COc3ccccc3O2)o1)N1CCCc2ccccc21 (stereo not given) | 0% |
| CC1CCN(C(=O)Cn2cc3c(n2)CCCC3)CC1 | 0% |
| CCCCP(=O)(CCCC)Cc1ccccc1O | 0% |
| CC(=O)Nc1ccc(NC(=O)Cn2cnc3c(cnn3C(C)(C)C)c2=O)cc1 | 3% |
| Cc1nc2ccccc2c2oc(C(=O)NCc3ccccn3)cc12 | 2% |
| COc1ccccc1C(=O)n1nc(-c2ccc(Cl)cc2)nc1N | 3% |
| CCN(C(=O)c1cn(C)c(=O)c2cc(OC)c(OC)cc12)c1ccccc1C | 6% |
| CCCCC(NC(C)=O)c1nc2ccccc2n1CCC (stereo not given) | 0% |
| Cc1sc2nc(SCC(=O)NCCO)n(C)c(=O)c2c1C | 0% |
| Cc1ccc(Oc2ccc(-c3nc(N)nc(N)n3)cc2)cc1 | 7% |
| C/C(=N\O)C(=O)C(CN1CCCCC1)CN1CCCCC1 | 0% |
| COc1ccc2[nH]c(=O)c(CN(C(=O)c3cccnc3)c3ccccc3OC)cc2c1 | 1% |
| CCCCCc1c(O)c2ccccc2[nH]c1=O | 0% |

| Compound | inhibition |
| --- | --- |
| Cc1csc(NC(=O)c2sc3nc(-c4cccs4)ccc3c2N)n1 | 5% |
| Cc1cc(C)nc(NC(=O)c2cnc3sccn3c2=O)n1 | 13% |
| O=C(C1CCC1)N1CCc2cc(S(=O)(=O)Nc3ccc4c(c3)OCO4)ccc21 | 16% |
| COc1cccc(NC(=O)COC(=O)c2ccco2)c1 | 0% |
| Nc1cc(C(=O)O)ccc1Nc1ccc(F)c(F)c1 | 5% |
| Cc1cc(NC(=O)CSc2nc3ccccc3n2CC(=O)N2CCCCC2)no1 | 0% |
| O=C(CN(Cc1ccc(F)cc1)C(=O)Cn1nnc2ccccc21)NCC1CCCO1 (stereo not given) | 0% |
| Cc1ccc(-c2noc(CN3CCN(c4ccccc4F)CC3)n2)cc1 | 0% |
| COc1ccccc1-c1nc2n(n1)C(c1ccc(Cl)cc1)C(C(N)=O)=C(C)N2 (stereo not given) | 0% |
| Cc1ccc(C)c(N2CCN(Cc3nnnn3C3CCCCC3)CC2)c1 | 1% |
| CC1(C)Cc2ccccc2C(N)=C1C#N | 5% |
| CC(C(=O)Nc1ccccc1-c1ccccc1)N1CCN(C(=O)c2ccco2)CC1 (stereo not given) | 0% |
| CN(C)CCCn1c(N)c(C#N)c2nc(C#N)c(C#N)nc21 | 0% |
| CCc1ncc(C(O)c2cccc(OC)c2OC)n1C (stereo not given) | 0% |
| CC(=O)OC[C@H]1O[C@@H](n2ncc(=O)[nH]c2=O)[C@H](OC(C)=O)[C@@H]1OC(C)=O | 0% |
| O=C(Nc1nnc(CCN2CCCCC2)s1)C1CCCCC1 | 0% |
| Cc1cc2ccccc2c(=O)n1CC(=O)Nc1ccc2c(c1)OCO2 | 0% |
| CC1CCN(C(=O)CCNS(=O)(=O)c2ccccc2)CC1 | 3% |
| Cc1ccc(CNC(=O)CSc2n[nH]c(N)n2)cc1 | 0% |
| COc1cc(S(=O)(=O)N2CCC(N3CCCCC3)CC2)ccc1-n1cnnn1 | 3% |
